Source: PubChem BioAssay (National Center for Advancing Translational Sciences (NCATS))
NTMT1 inh: Primary qHTS for Inhibitors of N-terminal methyltransferase 1 (NTMT1): MTaseGlo Assay; N-terminal Xaa-Pro-Lys N-methyltransferase 1 (Homo sapiens), Q9BV86; NTMT1 MTase-Glo SAH luminescence, purified enzyme; Potency, µM (highest dose often 114 µM), for inactives: top-dose activity change, negative = inhibition, usual class: inhibitors; 59,000 compounds, 2.5% hits; AID 1645870, 2021;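 also: potency is read from the fitted curve at half-maximal effect; plate controls were DMSO vehicle for no effect and no enzyme for full effect; nearly all actives have a fitted effect of over 65% in size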
FH mod: Identification of activators of human fumarate hydratase by quantitative high-throughput screening; FH coupled MDH/diaphorase resazurin fluorescence, 15 min; Potency, µM (titrated, usually from 79.9 µM), for the others: top-dose activity change, negative = inhibition, most hits filed as inhibitors; 54,000 compounds, 0.22% hits; also: potency is read from the fitted curve at half-maximal effect; % is scaled to controls: 0 for no effect and ±100 for the full control effect; the screen sought activators but most active calls are inhibition curves; nearly all actives have a fitted effect of over 45% in size
Target sequence (P07954 whole entry, looked up): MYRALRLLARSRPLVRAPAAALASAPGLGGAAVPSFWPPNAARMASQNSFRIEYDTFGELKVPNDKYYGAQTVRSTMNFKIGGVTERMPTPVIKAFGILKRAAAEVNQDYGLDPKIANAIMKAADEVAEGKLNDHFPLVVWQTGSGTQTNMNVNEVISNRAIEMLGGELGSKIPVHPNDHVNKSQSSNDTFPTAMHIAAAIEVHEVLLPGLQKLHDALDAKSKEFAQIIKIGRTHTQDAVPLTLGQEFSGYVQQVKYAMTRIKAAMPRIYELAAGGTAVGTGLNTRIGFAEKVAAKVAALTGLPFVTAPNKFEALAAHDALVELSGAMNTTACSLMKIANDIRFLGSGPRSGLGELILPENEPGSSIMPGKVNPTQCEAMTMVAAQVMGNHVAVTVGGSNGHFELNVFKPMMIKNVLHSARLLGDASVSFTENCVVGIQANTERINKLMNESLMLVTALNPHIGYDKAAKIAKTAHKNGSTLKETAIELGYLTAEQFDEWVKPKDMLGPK
DRV1 agonist: qHTS for Agonists of Human Resolvin D1 Receptor DRV1; CHO-K1 GPR32 beta-arrestin PathHunter luminescence, 90 min; zero percent set by DMSO-only wells; activation, % at 76.9 µM; 48,000 compounds, 2.5% hits; AID 1346428, 2018;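 active = activation of at least 60% and not above a set upper limit, about 1 call in 100 departs from these limits; inconclusive = activation of 40% to 60%, or above that upper limit; inactive = activation under 40%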; also: 0% is about no effect
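CHO-K1 cells stably expressing ProLink-tagged GPR32 and Enzyme Activator-tagged beta-arrestin were seeded at 2,500 cells/well overnight, exposed to compounds for 90 min at 37 °C, then read by beta-Gal complementation chemiluminescence after 1 h detection reagent.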
SKOV3 invasion: Primary qHTS assay for Inhibitors of ovarian cancer metastasis using an organotypic tumor microenvironment (TME) model. 46,000 compounds, 0.1% hits. Potency, µM (top dose mostly 45.8 µM), for the others: at the top dose activity change, negative = inhibition, hits mostly inhibitors. AID 1963576, 2024. SKOV3ip1-GFP adhesion/invasion on 3D omental model, fluorescence;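 also: potency is read from the fitted curve at half-maximal effect; plate controls were DMSO wells for no effect and tomatine positive control wells for full effect; nearly all actives have a fitted effect of over 65% in size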
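A 3D layer of primary human omental fibroblasts, mesothelial cells, fibronectin and collagen I, grown 48 hr, received SKOV3ip1-GFP cells in serum-free medium plus compounds at 0.36-46 umol/L. After 2 hr RT and 16 hr 37 C, fixed adherent GFP cells were counted; normalized to DMSO and tomatine.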
The depositor's hits bear a star; i = inactive; ? = inconclusive; . = no result given; ! = not active in a repeat; [ ] = remark or other dose. Only some compounds are listed: those with a hit (about 3.9% of all), similar ones and a draw of the others. Unless noted, calls follow the shape of the dose curve; as a rule, active = well fitted curve in the direction sought with a large enough effect; inconclusive = small, poorly fitted or top-dose-only effect, or another doubt; inactive = no such curve, though single readings can be large; an effect the other way counts as inactive or inconclusive.

SMILES | NTMT1 inh | FH mod | DRV1 agonist | SKOV3 invasion
COCCNC(=O)Cn1nc(C)c2c(C)n(-c3ccc(C)cc3)nc2c1=O | 0% | -8% | -14 | -6%
COc1cc(OC)cc(C(=O)NCC(c2cccs2)S(=O)(=O)c2ccc(F)c(C)c2)c1 (configuration not stated) | 13% | 1% | -12 | -4%
C/C=C(\C)C(=O)O[C@@H]1CC2[C@@H](CC=C3C[C@@H](O[C@H]4C[C@H](OC)[C@H](O[C@H]5C[C@H](OC)[C@H](O[C@@H]6O[C@H](C)[C@@H](O[C@H]7C[C@H](OC)[C@H](O[C@@H]8O[C@H](CO)[C@@H](O)[C@H](O)[C@H]8O)[C@@H](C)O7)[C@H](OC)[C@H]6O)[C@@H](C)O5)[C@@H](C)O4)CC[C@@]32C)[C@@]2(O)CC[C@H](C(C)=O)[C@@]12C (some centres not stated) | 2%[6.45 µM] | -1%[13.5 µM] | . | .
Cc1ccc(C)c(Cn2c(=O)n(CCCCC(=O)NCc3ccccc3Cl)c(=O)c3ccccc32)c1 | 79µM* | ? | -9 | i
O=C(c1ccc2c(c1)CCN2S(=O)(=O)c1ccccc1)N1CCN(c2cccc(Cl)c2)CC1 | 4% | -20% | -16 | 5%
CCCCOc1ccc(C(=O)NCCc2csc(-c3ccc(OC)cc3)n2)cc1 | 4% | ? | -2 | i
Cc1cccc(CNc2ncnc3ccc(-c4ccoc4)cc23)c1 | 8% | . | . | .
CC(C)(C)OC(=O)NCc1nnc(C(C(=O)OCc2ccccc2)c2ccccc2)s1 (configuration not stated) | -1% | . | . | .
CC(=O)OC1C(OC(=O)c2ccccc2)C2C(C)(C)CCC(OC(C)=O)C2(C)C23CCC(C)(C2)C(=O)CC13 (configuration not stated) | -14%[29.8 µM] | -1%[53.3 µM] | . | .
COc1cc2nc(-c3cc(F)ccc3O)nc(N[C@@H]3CNC[C@H]3C(C)(C)O)c2cc1OC | 28µM* | -8% | . | .
CC1(C)SC2C(NC(=O)[C@H](C(=O)O)c3ccsc3)C(=O)N2C1C(=O)O (some centres not stated) | 13%[57.5 µM] | 9% | . | .
Cc1cccc(S(=O)(=O)NC2CCN(C#N)C2)c1 (configuration not stated) | 5% | . | . | .
COc1cc2nc(SCC(=O)Nc3c(C)cc(C)cc3C)n3nc(CCn4c(C)nc5ccccc54)nc3c2cc1OC | 4% | 1% | 83* | -5%
COc1ccc([C@H]2Cc3cccc(O)c3C(=O)O2)cc1 | 8%[57.5 µM] | 0% | . | .
COc1cc(Cl)c(C)cc1NC(=O)CSc1ncc(S(=O)(=O)c2ccc(C(C)(C)C)cc2)c(=O)[nH]1 | 18µM* | ? | -10 | -2%
CCC(C)C(N)C1=NC(C(=O)N[C@@H](CC(C)C)C(=O)N[C@H](CCC(=O)O)C(=O)N[C@H](C(=O)N[C@H]2CCCCNC(=O)[C@H](CC(N)=O)NC(=O)[C@@H](CC(=O)O)NC(=O)[C@H](Cc3cnc[nH]3)NC(=O)[C@@H](Cc3ccccc3)NC(=O)[C@H]([C@@H](C)CC)NC(=O)[C@@H](CCCN)NC2=O)[C@@H](C)CC)CS1 (some centres not stated) | 7.9µM*! | 10%[53.3 µM] | . | .
Cc1ccc(-n2nc(C(C)(C)C)cc2NC(=O)NCc2cc(F)ccc2Oc2ccc3c(cnn3CCO)c2)cc1 | 8% | -11% | . | .
Cc1cc(C)cc(NC(=O)c2cc(S(=O)(=O)N3CCC(C)CC3)cn2C)c1 | 89µM* | 3% | 4 | -19%
C[C@@H]1CC[C@H]2C(C)(C)[C@H](O)[C@H](O)C[C@]2(C)[C@@]12Cc1c(O)cc3c(c1O2)CNC3=O | -11%[29.8 µM] | -1%[53.3 µM] | . | .
CCCCNc1nc2c(c(=O)n(C)c(=O)n2C)n1CC(O)COc1ccccc1C (configuration not stated) | ? | -7% | 67* | 5%
Cc1cccc(NC(=O)Cn2c(=O)n(CCc3ccccc3)c(=O)c3ccccc32)c1 | 10% | -5% | 75* | 26%
Cc1ccc(Nc2nc(N)nc(CSc3nc4ccccc4s3)n2)cc1 | 5% | -21% | 83* | i
Clc1ccc2c(c1)C1=NCCN1c1c(-c3noc(C4CC4)n3)ncn1-2 | -6%[57.5 µM] | 2% | . | .
CCOC(=O)c1[nH]c2c(c1C)C(=S)CC(c1ccco1)C2 (configuration not stated) | 40µM* | . | . | .
Cc1ccc(Cn2c(C)c(CNC(C)c3ccccc3)c(C(=O)O)c2C)cc1 (configuration not stated) | -13% | 8% | 0 | 10%
SMILES | NTMT1 inh | FH mod | DRV1 agonist | SKOV3 invasion
COc1cccc(CNC(=O)c2cccc(NC(=O)c3nsc4ccccc34)c2)c1 | 13% | -9% | -10 | -15%
Cc1ccc(Cl)cc1N1CCN(c2ncnc3c2nc2n3CCCCC2)CC1 | -2% | -15% | -10 | -25%
CCn1c(=O)cc(OCC(=O)NCc2ccccc2OC)c2ccccc21 | -1% | -14% | 118* | i
CC[N+](CC)(CC)CCOc1ccc(/C=C/c2ccccc2)cc1 | 28µM* | ? | 26 | .
COc1ccc(-c2nnc(SCC(=O)Nc3ccc(C)c(C)c3)s2)cc1 | -2% | 6% | 115* | 8%
Cc1c(C(=O)OC2CCCCCC2)[nH]c2c1C(=O)CC(c1ccc(Cl)cc1)C2 (configuration not stated) | 1% | 5% | -6 | 5%
Nc1ncnc2c1ncn2[C@@H]1O[C@H](CO)[C@@H](O)[C@@H]1O | -9% | 0%[53.3 µM] | . | -29%
O=C(CCNS(=O)(=O)c1ccc2c(c1)CCN2C(=O)C1CC1)N1CCN(c2cccc(Cl)c2)CC1 | 12% | -11% | 61* | i
Cc1ccc(NC(=O)/C(C#N)=C/c2cc(C)n(-c3ccc(Br)cc3)c2C)cc1C | -9% | -12% | 63* | ?
Cc1cccc(N2CCN(C(=O)CCNS(=O)(=O)c3ccc4c(c3)CCN4C(=O)C3CC3)CC2)c1C | 0% | -6% | 44 | 13%
CCN1CCC(N(Cc2ccc(F)cc2)C(=O)Nc2cc(Cl)ccc2C(=O)OC)CC1 | -17% | 3% | 32 | 11µM*
COc1ccc(C(=O)NCCc2csc(-c3ccc(Cl)cc3)n2)c(OC)c1 | ? | 35µM* | 70* | 6%
COc1cc2c3c(cc4ccccc4c3c1O)NC2=O | ? | -12% | . | .
CN(C)CCN(C)C(=O)c1ccc(NC(=O)Nc2ccc(-c3nc(N4CCOCC4)c4ccn(CC(F)(F)F)c4n3)cc2)cc1 | 22µM*! | -1%[53.3 µM] | . | ?
CN1CCCCC1CCN1c2ccccc2Sc2ccc(S(C)=O)cc21 (configuration not stated) | 22%[57.5 µM] | 5%[53.3 µM] | 64* | .
